IL-1B inflam inh: inflammasome signaling inhibition, IL-1 beta readout; THP-1 LPS/ATP IL-1B secretion, AlphaLISA, 16 h; stronger effect = lower value; activity change, % at 57.5 µM; actives 4.7% (n = 360,000); AID 743279; in the data active = activity change below about -50%; inconclusive = mostly about -30% to -49%
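THP-1 cells pretreated 1 hr with compounds (up to 57.5 uM final), then stimulated with LPS (250 ng/mL final) plus ATP (1.25 mM final); secreted IL-1B measured by AlphaLISA after 16 hr, decreased signal indicating inhibition.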
HT1080 IDH1KD tx: HT-1080 IDH1 knockdown cell toxicity (counter line) | HT-1080 IDH1 knockdown viability, ATP luminescence, 48 h | AID 686971 | actives 2% (n = 360,000) | Potency, µM (highest dose often 46.1 µM), most hits filed as cytotoxic
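Viability of IDH1-knockdown HT-1080 fibrosarcoma cells was assessed by CellTiter-Glo after 48 h at 37 °C with titrated compound; concentration-effect curves were classified by fit quality and response size.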
DT40 TDP1 no CPT: qHTS for Inhibitors of human tyrosyl-DNA phosphodiesterase 1 (TDP1): qHTS in cells in absence of CPT. DT40 Tdp1-/- hTDP1 cells, no CPT, ATP luminescence, 48 h. Potency, µM (series often up to 46.2 µM), most hits filed as inhibitors. actives 15% (n = 420,000); also: nearly all actives have a fitted effect of over 55% in size
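Compound effects on proliferation are scored in DT40 Tdp1-/-;hTDP1 cells in the absence of CPT. ATP levels (CellTiter-Glo luminescence) are recorded after a ≥48 hr, 37 °C incubation.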
DT40 TDP1 CPT: DT40-hTDP1 cell growth loss with CPT | chicken DT40 Tdp1-/-;hTDP1 cells + 20 nM CPT, ATP luminescence, 48 h | Potency, µM (series often up to 46.2 µM), most hits filed as inhibitors | actives 12% (n = 420,000) | AID 686979; also: nearly all actives have a fitted effect of over 55% in size
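Cell growth measured by CellTiter-Glo luminescence after a minimum 48 h, 37 C compound exposure with 20 nM CPT in Tdp1-knockout DT40 cells stably expressing hTDP1, seeded 400/well; qHTS titration format.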
HT1080NT lethal: kills 2HG-producing HT-1080-NT fibrosarcoma cells; actives 1.6% (n = 360,000); Potency, µM (highest dose often 46.1 µM), hits mostly cytotoxic; AID 686970; HT-1080-NT fibrosarcoma viability, CellTiter-Glo ATP luminescence, 48 h;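 also: NT is the 2HG producing partner of a matched IDH1 knockdown line; nearly all actives have a fitted effect of over 55% in size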
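Luminescent CellTiter-Glo readout after 48 hours of compound exposure at 37 degrees C defined viability of HT-1080-NT cells. Activity was normalized to DMSO wells and cell-free media wells; concentration-response curves were fitted and assigned curve classes.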
Of the large screens only hits and unclear results are named; the others gave an inactive call. The list is not random: actives were taken first. Their share in the collection is about 19%. Unless noted, calls follow the shape of the dose curve; as a rule, active = well fitted curve in the direction sought with a large enough effect; inconclusive = small, poorly fitted or top-dose-only effect, or another doubt; inactive = no such curve, though single readings can be large; an effect the other way counts as inactive or inconclusive.

COc1ccc([C@H]2CC(=O)C=C(c3ccc4[nH]ccc4c3)C2)cc1OC	DT40 TDP1 no CPT inconclusive, DT40 TDP1 CPT inconclusive
CCc1cc2c3c(c1)C1(C(=O)N3C(C)(C)C=C2C)C(C#N)=C(N)Oc2[nH]c(=O)[nH]c(=O)c21 (stereo not drawn)	HT1080 IDH1KD tx 16.4µM, DT40 TDP1 no CPT 3.26µM, DT40 TDP1 CPT 3.26µM, HT1080NT lethal 23.1µM
COc1cc(C(O)c2nc(-c3ccc(N(C)C)cc3)cs2)ccc1F (stereo not drawn)	IL-1B inflam inh -62, HT1080 IDH1KD tx inconclusive, DT40 TDP1 no CPT 23µM, DT40 TDP1 CPT 16µM
Fc1ccc(-c2nc3ccc(Br)cn3c2Cc2cccc(F)c2)cc1	DT40 TDP1 no CPT inconclusive
O=C(NCC(c1cccs1)N1CCOCC1)c1ccc(Cl)c(S(=O)(=O)N2CCOCC2)c1 (stereo not drawn)	none
COc1ccccc1NC(=O)C(Sc1ccccc1)c1ccccc1 (stereo not drawn)	DT40 TDP1 no CPT inconclusive, DT40 TDP1 CPT 21µM
CCc1ccc(C(=O)N2CCN(c3ccc(NC(=O)c4cccnc4)cc3)CC2)cc1	DT40 TDP1 CPT inconclusive
Cc1ccc2oc(=O)n(Cc3ccccc3OC(C)C)c2c1	DT40 TDP1 no CPT 15µM, DT40 TDP1 CPT inconclusive
CN(C1=C(N2CCOCC2)C(=O)c2ccccc2C1=O)c1ccccc1	IL-1B inflam inh -86, DT40 TDP1 no CPT 16µM, DT40 TDP1 CPT 13µM
Cc1c(C(=O)Nc2ccc(F)cc2F)sc2nc3n(c(=O)c12)N=C(c1ccccc1)CS3	DT40 TDP1 no CPT inconclusive, DT40 TDP1 CPT 15µM (no result: IL-1B inflam inh, HT1080 IDH1KD tx, HT1080NT lethal)
CN1C[C@@H]2[C@@H]3C(=O)N(Cc4ccccc4)C(=O)[C@@H]3[C@](Cc3ccccc3)(C1=O)N2C(=O)c1ccc(C(F)(F)F)cc1	DT40 TDP1 no CPT inconclusive, DT40 TDP1 CPT inconclusive
Cc1ccc2[nH]cc(S(=O)(=O)c3ccc(C(C)C)cc3)c(=O)c2c1	none
N#Cc1ccc(C(C(=O)NCc2ccccc2)n2c(=O)c(-c3cc4ccccc4[nH]3)nc3ccccc32)cc1 (stereo not drawn)	DT40 TDP1 no CPT 9.2µM, DT40 TDP1 CPT 12µM
CCCn1cc(NC(=O)c2cc(-c3ccccc3)on2)cn1	HT1080 IDH1KD tx inconclusive, DT40 TDP1 no CPT 23µM, DT40 TDP1 CPT inconclusive, HT1080NT lethal inconclusive
COCc1c(C(=O)N2CCN(CCOc3ccccc3)CC2)oc2ccccc12	DT40 TDP1 no CPT inconclusive, DT40 TDP1 CPT inconclusive
Cc1nc(N2CCOCC2)c2c(C)c(C(=O)Nc3ccc(F)cc3F)sc2n1	IL-1B inflam inh -68, DT40 TDP1 no CPT inconclusive
Cc1cccc(NC(=O)c2ccc(-n3cncn3)c([N+](=O)[O-])c2)c1	DT40 TDP1 no CPT inconclusive
CCn1nc(NC(=O)CC(C)C)c2cc3ccc(C)cc3nc21	DT40 TDP1 no CPT inconclusive, DT40 TDP1 CPT 29.1µM
O=C(COc1ccccc1)Nc1cc(S(=O)(=O)N2CCOCC2)ccc1N1CCCC1	none
Cc1ccc(OC(=O)CN2C(=O)c3ccccc3C2=O)cc1C	none
NCCC(=O)N[C@@H](Cc1cnc[nH]1)C(=O)O	none (no result: IL-1B inflam inh, HT1080 IDH1KD tx, HT1080NT lethal)
CC(=O)Nc1ccc(S(=O)(=O)N2CCSc3ccccc32)cc1	HT1080 IDH1KD tx 13µM, DT40 TDP1 no CPT 3.7µM, DT40 TDP1 CPT 4.1µM, HT1080NT lethal 21µM
CCCCn1c(N)c(NCc2ccccc2)c(=O)[nH]c1=O	none
CCc1ccccc1NC(=O)C1CCN(C(=O)N2CCOc3ccccc32)CC1	DT40 TDP1 no CPT 20.6µM, DT40 TDP1 CPT inconclusive
COc1ccc2c(C(=O)CCl)c[nH]c2c1	HT1080 IDH1KD tx inconclusive, DT40 TDP1 no CPT 3.26µM, DT40 TDP1 CPT 2.59µM, HT1080NT lethal inconclusive
O=C(Nc1ccc(F)c(Cl)c1)c1ccc2c(Cl)c3c(nc2c1)CCCC3	none (no result: IL-1B inflam inh, HT1080 IDH1KD tx, HT1080NT lethal)
O=C(CSc1nc2c([nH]c3ccccc32)c(=O)n1-c1ccc(F)cc1)NCC1CCCO1 (stereo not drawn)	none (no result: IL-1B inflam inh, HT1080 IDH1KD tx, HT1080NT lethal)
CCOc1ccc(CNC(=O)Cn2nc(C)c3nn(-c4ccc(Cl)cc4)c(C)c3c2=O)cc1OC	DT40 TDP1 no CPT 18µM, DT40 TDP1 CPT inconclusive (no result: IL-1B inflam inh, HT1080 IDH1KD tx, HT1080NT lethal)
Cc1cc(C)nc(SCC(N)=O)n1	DT40 TDP1 no CPT inconclusive

Screening data (PubChem)
